Rows were chosen to be rich in hits. Some 5.1% of all compounds tested hit in one or more screens of this group.
S1P3 antag = S1P3 (human) receptor antagonism. actives 0.27% (n = 170,000). CHO S1P3 NFAT-BLA reporter, FRET fluorescence, antagonist mode. inhibition, % at 4.98 µM;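 active = inhibition above the plate cutoff, the mean inhibition of test wells on that plate plus 3 SD, cut at about 28% in these data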;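 also: cells challenged with S1P at its EC80 of 0.8 µM; blue over green emission ratio from cleaved BLA substrate after 4 h stimulation; 0% = S1P-stimulated wells and 100% = unstimulated DMSO-only wells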
ROMK primary = modulators of human ROMK potassium channel | P48048 | B-score at 10 µM | actives 2% (n = 130,000) | Tet-inducible ROMK, thallium flux fluorescence; actives lie on both sides;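 active = signal ratio slope over the read window, or its plate-corrected B-score, at least 3 SD from the plate mean, either direction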;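 also: B-score of the F/F0 ratio slope over 7 to 12 s after thallium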
Target sequence (P48048 whole entry, looked up): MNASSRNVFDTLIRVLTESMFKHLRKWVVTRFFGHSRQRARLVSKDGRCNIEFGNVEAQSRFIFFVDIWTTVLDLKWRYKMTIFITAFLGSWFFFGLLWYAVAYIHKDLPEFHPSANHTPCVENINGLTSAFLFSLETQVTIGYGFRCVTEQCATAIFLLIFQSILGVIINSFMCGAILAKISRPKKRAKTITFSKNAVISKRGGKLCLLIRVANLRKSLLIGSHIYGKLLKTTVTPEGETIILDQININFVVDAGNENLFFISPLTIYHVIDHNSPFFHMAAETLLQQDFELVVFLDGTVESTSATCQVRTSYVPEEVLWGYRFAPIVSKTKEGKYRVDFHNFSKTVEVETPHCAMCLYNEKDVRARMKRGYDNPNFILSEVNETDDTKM
S1P4 agonist = human S1P4 receptor agonism | O95977 | S1P4-expressing cell line, agonist reporter assay | activation, % at 4.98 µM | actives 0.35% (n = 220,000) | AID 1509; in the data active = activation above about 11%;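 also: 0% = DMSO vehicle and 100% = reference agonist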
S1P4 antag = antagonists of human S1P4 receptor; O95977; S1P4-expressing cells, antagonist mode, reporter read-out; inhibition, % at 4.98 µM; actives 0.26% (n = 220,000); AID 1510; in the data active = inhibition above about 29%;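 also: 0% = wells stimulated with agonist and 100% = vehicle wells without agonist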
RAM inhibit = blocks the yeast RAM network; S. cerevisiae dse1pr::URA3 reporter, 5-FOA growth OD615, 2 d; analog-sensitive cbk1-as2 kinase mutant strain; inhibition, % at 50 µM; actives 1.8% (n = 190,000);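 active = inhibition above a set limit, 3 SD over mean compound inhibition, cut at about 8.4% in these data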;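 also: 0% = DMSO-only wells with no growth and 100% = 10 µM 1-NA-PP1 full growth; inhibition rescues growth on 5-FOA so higher OD means more RAM inhibition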
KCC2 mod = KCC2 (human) Cl- transport modulation. actives 2.2% (n = 190,000). KCC2 cells, thallium flux FluoZin-2 fluorescence. B-score of Tl+ flux slope (higher = more flux/activation; lower = inhibition) at 10 µM. AID 1456. Q9H2X9;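 active = thallium flux slope and its plate-corrected score both differing from the plate sample mean at a set confidence after two filtering rounds, in either direction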;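 also: slope of fluorescence scaled to starting intensity during 10 to 20 s after thallium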
ROMK hit retest = confirmation of human ROMK potassium channel modulators. shares compounds with ROMK primary. ROMK thallium flux, fluorescence ratio; hits give low values. normalized thallium flux (F/F0 slope) at 10 µM. actives 54% (n = 3,000);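 active = Flux at 10 µM at least 3 SD below or above vehicle control mean in one or both replicates; inconclusive = no clear call, values can overlap the other calls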
Starred values were filed as active, the others as inactive; ? = inconclusive; . = no result given.

SMILES | S1P3 antag | ROMK primary | S1P4 agonist | S1P4 antag | RAM inhibit | KCC2 mod | ROMK hit retest
Cc1cccc(C(=O)Nc2ccc(C(=O)/C=C/c3cccnc3)cc2)c1 | 5 | -2.4* | -2 | 10 | 1 | -0.2 | ?
Cc1ccc(NS(=O)(=O)c2ccc(-c3csc(C)n3)s2)c(C)c1 | 6 | -11* | 1 | 3 | . | -0.12 | 0.074
CCOc1ccccc1CNS(=O)(=O)c1ccc2[nH]c(=O)sc2c1 | -20 | -3.5* | -1 | -21 | 1 | -1.3 | 0.075
O=C(Nc1ccc(SC(F)(F)F)cc1)c1ccccn1 | 0 | -1.8 | 1 | 1 | 2 | 0.18 | .
Cc1cc2c3c(c1)C(C)CC(C)(C)N3C(=O)C2=O (stereo not given) | -28 | 3.1* | 6 | 5 | -1 | -1.8 | ?
O=C(CCCN1C(=O)c2ccccc2C1=O)NC1CCCCCC1 | . | 1.2* | 1 | -29 | 2 | 0.17 | 0.081
CCC(C(=O)OCn1nnc2ccccc2c1=O)c1ccccc1 (stereo not given) | -12 | 0.054 | 0 | -2 | 4 | 0.41 | .
Cc1ccc(NC(=O)CCc2ccc(S(=O)(=O)N3CCOCC3)cc2)c(C)c1 | . | 3.2* | 2 | -27 | 1 | -0.089 | 0.086
COc1cc(OC)c2c(O)c3c(c(-c4c5c(c(O)c6c(OC)cc(OC)cc46)CO[C@@H](C)[C@H]5O)c2c1)[C@H](O)[C@H](C)OC3 | -7 | . | -1 | -11 | 1 | -1.6 | .
COc1ccc(C2CC(=O)Oc3c(C(CCN4CCCCC4)c4ccc(N(C)C)cc4)c(OC)cc(OC)c32)cc1 (stereo not given) | . | . | . | . | . | -0.016 | .
O=C1CCCC(O)=C1C(C#Cc1ccccc1)C1=C(O)CCCC1=O | -8 | -3.8* | 1 | -9 | 1 | -0.62 | 0.063*
CCC1Oc2ccc(C)cc2N(CC(=O)N(Cc2ccc(C)o2)C2CCCC2)C1=O (stereo not given) | . | -4.3* | -1 | 3 | 7 | -0.72 | 0.065*
Cc1cccc(N2CCN(C(c3ccccc3)c3nnnn3C(C)(C)C)CC2)c1C (stereo not given) | . | -3.3* | -4 | 3 | 0 | -0.027 | 0.088
CC(C)(C)N(NC(=O)Nc1ccc(Cl)c(Cl)c1)C(=O)c1ccccc1 | . | . | 0 | -16 | 4 | 0.26 | 0.077
Cc1ccc(-n2c(=O)c3c4c(sc3n3c(=S)[nH]nc23)CCC4)cc1 | -2 | . | 0 | 6 | . | -1.3 | .
CC(C)(C)C(=O)NC(=S)N1CCOCC1 | -2 | -0.0069 | 1 | 7 | -1 | 0.68 | .
COc1ccc(-c2cc(C(F)F)n3ncc(C(=O)Nc4cccc(S(=O)(=O)N5CCOCC5)c4)c3n2)cc1 | -13 | 0.47 | 1 | 3 | 7 | 0.44 | .
Cc1cc(-c2c(C)[nH]n(-c3ccc(Cl)cc3)c2=O)n(-c2ccccc2)n1 | . | . | 1 | -5 | 0 | -0.5 | .
CC(=C/c1ccccc1)/C=C1/SC(N2CCOCC2)=NC1=O | . | . | -4 | -14 | 1 | -2.2 | 0.053*
Cc1cc(C)n2nc(/C(C#N)=C/c3ccccn3)c(C#N)c2n1 | -9 | -2.4* | 3 | -11 | 0 | 0.37 | 0.044*
Cc1nnnn1/C(=C\c1ccccc1)C(=O)OCC(=O)NC(C)(C)C | 24 | -8.2* | 0 | -2 | 1 | 1.1 | 0.043*
COc1ccc(C(=O)/C=C/C(=O)N(Cc2ccccc2OC)C(C(=O)NC2CCCCC2)c2ccncc2)c(O)c1 (stereo not given) | -2 | -3.7* | 0 | 7 | 0 | -1.2 | 0.066*
O=C(O)CCC(=O)NNC(=O)c1cccs1 | -3 | 0.097 | 3 | -2 | 0 | -0.6 | .
CC1CCCC(=C\c2ccccc2)/C1=N/O (stereo not given) | 3 | -1.2 | 0 | -8 | 0 | 0.27 | .
CCCCOc1ccc(-c2nc(/C=N/c3nccs3)c(O)o2)cc1 | -11 | . | 4 | -9 | 4 | 2.2 | .
O=C1NCCN1CCN1C(=O)c2ccccc2NC1c1ccccc1 (stereo not given) | 11 | 0.087 | 2 | -13 | . | 0.45 | .
COc1ccc(C=O)cc1Cn1ccnc1C | -8 | -7.2* | -1 | -2 | 2 | 0.0046 | 0.079
COc1cc(CC(=O)OCC(=O)Nc2sccc2C(N)=O)cc(OC)c1OC | 6 | -2.5 | 0 | -34 | 2 | -1.7 | 0.062*
